Reference: ChEMBL document CHEMBL5308504, “Tm Shift (DSF) assay results for EUbOPEN Chemogenomics Library” (2023)

Key:
[1] = target: Bromodomain-containing protein 4 (Homo sapiens) (UniProt O60885); details: Compound concentration 20.0 uM, Protein concentration 2.0 uM, Result type QC Liability
[2] = target: T1, Transcription intermediary factor 1-alpha (Homo sapiens) (UniProt O15164); details: Compound concentration 20.0 uM, Protein concentration 2.0 uM, Result type QC Liability
T1 sequence (whole entry): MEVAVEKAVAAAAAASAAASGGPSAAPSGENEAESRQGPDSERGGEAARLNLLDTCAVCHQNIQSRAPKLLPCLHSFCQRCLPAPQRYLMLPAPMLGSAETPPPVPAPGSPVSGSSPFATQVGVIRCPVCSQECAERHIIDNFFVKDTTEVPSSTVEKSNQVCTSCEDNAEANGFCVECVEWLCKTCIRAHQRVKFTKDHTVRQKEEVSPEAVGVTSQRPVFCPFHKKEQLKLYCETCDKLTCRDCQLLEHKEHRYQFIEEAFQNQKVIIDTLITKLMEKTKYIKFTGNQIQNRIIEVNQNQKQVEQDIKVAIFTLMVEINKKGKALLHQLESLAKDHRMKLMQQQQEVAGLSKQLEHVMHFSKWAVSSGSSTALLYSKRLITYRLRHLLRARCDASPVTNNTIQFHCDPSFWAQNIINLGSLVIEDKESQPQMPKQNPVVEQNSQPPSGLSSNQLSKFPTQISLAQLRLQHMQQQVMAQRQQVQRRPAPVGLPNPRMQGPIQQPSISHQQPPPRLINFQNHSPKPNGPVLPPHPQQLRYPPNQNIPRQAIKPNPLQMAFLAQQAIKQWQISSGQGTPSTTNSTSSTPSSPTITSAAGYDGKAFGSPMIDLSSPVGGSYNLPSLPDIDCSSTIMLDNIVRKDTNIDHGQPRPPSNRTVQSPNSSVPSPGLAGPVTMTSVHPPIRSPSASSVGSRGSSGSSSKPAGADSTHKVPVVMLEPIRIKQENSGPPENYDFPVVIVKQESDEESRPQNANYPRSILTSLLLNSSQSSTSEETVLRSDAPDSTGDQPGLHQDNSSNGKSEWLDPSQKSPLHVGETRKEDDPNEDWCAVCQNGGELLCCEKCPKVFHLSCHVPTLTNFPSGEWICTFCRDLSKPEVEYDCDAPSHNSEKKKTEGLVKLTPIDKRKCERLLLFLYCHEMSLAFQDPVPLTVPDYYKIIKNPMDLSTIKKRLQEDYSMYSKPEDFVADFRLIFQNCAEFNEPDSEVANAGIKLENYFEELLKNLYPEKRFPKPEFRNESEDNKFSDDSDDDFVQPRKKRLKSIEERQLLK

Row | SMILES | ΔTm [1] [°C] | ΔTm [2] [°C]
1 | O=C1COc2cc(C(=O)N(Cc3ccc(C(=O)Nc4ccncn4)cc3)C3CC3)ccc2N1 | 0.06 | -2.92
2 | CNC(=O)c1ccc2c(c1)ncn2-c1ccc(CC(=O)OC(C)(C)C)cc1 | -0.5 | -3.2
3 | CC1(C)C[C@@H]1C(=O)N/C(=C\CCCCSC[C@H](N)C(=O)O)C(=O)O | -2.05 | -0.56
4 | Cc1ccc(C(=O)Nc2cc(N3CCN(C)CC3)cc(C(F)(F)F)c2)cc1-n1cc(-c2cnn(C)c2C)nn1 | -2.13 | -1.79
5 | N#Cc1cccc(-c2c[nH]c3ncnc(N4CCOCC4)c23)c1 | -2.27 | -2.93
6 | CN(C)CCCN1c2ccccc2Sc2ccc(Cl)cc21 | -1.94 | -3.45
7 | Cn1cnc(Cn2ccc3ccc(CNCc4[nH]c5ccccc5c4[C@@H]4NC(=O)c5ccc(O)cc54)cc32)c1 | -1.28 | 0.32
8 | CC(C)[C@H](CO)Nc1nc(Nc2ccc(C(=O)O)c(Cl)c2)c2ncn(C(C)C)c2n1 | 0.61 | -2.66
9 | CC(C)(C)OC(=O)CN(Cc1ccc(Cl)cc1)Cc1ccc([N+](=O)[O-])s1 | -2.44 | -2.89
10 | CC(C)c1nc2c(c3c1[C@H](c1ccc(C(F)(F)F)cc1)OC31CCOCC1)[C@H](O)CC(C)(C)C2 | -0.03 | 0.26
11 | O=C1Nc2ccc(C(=O)c3ccco3)cc2C1=Cc1cc(Cl)c(O)c(Cl)c1 | 0.79 | -3.45
12 | C/C(=C\C(=O)Nc1ccccc1C(=O)O)c1ccc2ccccc2c1 | -0.82 | 0.61
13 | O=C1CCCN1CCNc1nc(Nc2ccc(Cl)c(Cl)c2)ncc1C(F)(F)F | -2.43 | -1.81
14 | CNS(=O)(=O)c1ccc(N(C)C)c(Nc2ncnc3cc(OC)c(OC)cc23)c1 | -3.63 | -2.8
15 | CCS(=O)(=O)Nc1cccc(Oc2cc(F)cc(Nc3ccc(I)cc3F)c2NS(=O)(=O)C2CC2)c1 | -2.86 | 3.45
16 | Cc1ncc(C(=O)Nc2cc(C(C)(C)C)on2)cc1-n1cc(-c2cnn(C)c2C)nn1 | -3.35 | -3.56
17 | Nc1ncnc2c1ccn2[C@@H]1O[C@H]([C@@H](O)c2ccccc2)[C@@H](O)[C@H]1O | -2.22 | -3.4
18 | N=C(N)NCCC[C@H](NC(=O)CC1(CC(=O)N2CCN(C3c4ccccc4NC(=O)c4ccccc43)CC2)CCCC1)C(=O)NCCn1c(=O)n(-c2ccccc2)n(-c2ccccc2)c1=O (some centres undefined) | 0.44 | -2.38
19 | CC1(C)C(=O)N([C@H]2CCc3c(O)cccc32)c2nc(Nc3cccc(CN4CCCC4)c3)ncc21 | -2.45 | -2.64

Row | SMILES | ΔTm [1] [°C] | ΔTm [2] [°C]
20 | CC(C)(C)c1cnc(CSc2cnc(NC(=O)C3CCNCC3)s2)o1 | 0.24 | -1.61
21 | Cn1nccc1-c1ccc(Sc2cccc(C3(C(N)=O)CCOCC3)c2)cc1 | -0.19 | 0.56
22 | CCCNc1ccc2ncc(-c3ccncc3)n2n1 | -0.06 | -2.61
23 | COc1cc(Nc2cnc(C#N)c(O[C@H](C)CN(C)C)n2)ncc1-c1cnn(C)c1 | -1.55 | -2.76
24 | COc1cc2ncnc(Nc3cccc(O)c3)c2cc1OC | 0.18 | -0.88
25 | CCCc1c(OCCCOc2ccc(OCC(=O)O)cc2)ccc(C(C)=O)c1O | -2.92 | -1.6
26 | Cc1nccn1-c1ccc(Sc2cccc(C3(C(N)=O)CCOCC3)c2)cc1 | -0.68 | -1.02
27 | CN1C(=O)Cc2ccc(-c3ccc(C[C@@H](C#N)NC(=O)[C@@H]4N[C@H]5CC[C@@H]4C5)c(F)c3)cc21 | -1.1 | 0.19
28 | Cc1ccccc1Oc1cc(-n2c(=O)cc(C(F)(F)F)[nH]c2=O)c2ccccc2c1Cl | -1.47 | -0.87
29 | N[C@@H](CC(=O)O)Cn1nnc(-c2ccc(Oc3ncc(Cl)cc3F)cc2)n1 | -12.6 | -0.53
30 | O=C(Nc1ccc(OC(F)(F)Cl)cc1)c1cnc(N2CC[C@@H](O)C2)c(-c2cc[nH]n2)c1 | 0 | -3.05
31 | NC(=O)C1CCCc2c1[nH]c1ccc(Cl)cc21 (centres undefined) | -1.42 | -1.04
32 | COc1cc2ncnc(Nc3ccc(F)c(Cl)c3)c2cc1OCCN(C)C[C@H](C)O | -3.09 | -1.09
33 | Cn1cc(Nc2nccc(N3CC4CCC(C3)N4C(=O)[C@@H]3CC3(F)F)n2)cn1 | -1.13 | -1.71
34 | CCn1c(-c2nonc2N)nc2ccccc21 | -0.33 | -1.27
35 | Cc1nn(-c2ccccc2)c(Nc2ccccc2C(=O)O)c1-c1cc2nccnc2c(F)c1F | -1.68 | 0.83
36 | COc1cc(-c2cn[nH]c2)ccc1C(=O)Nc1ccc2c(c1)CCNCC2 | -1.67 | -2.57
37 | C[C@@]1(Cc2ccc(C#N)cc2)C(=O)N(c2cc(Cl)cc(Cl)c2)c2ncc(C(=O)NC3(c4nc(C5CCC5)no4)CC3)n21 | 10.3 | 0.39
